Consider 44 compounds from PubChem BioAssay AID926 (National Center for Advancing Translational Sciences (NCATS), 2007).

Experiment [1] can be described thus: qHTS Assay for Agonists of the Thyroid Stimulating Hormone Receptor.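 Further: the control signal comes from parental cells without the receptor.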 Conditions: HEK293-CNG-TSHR cells, membrane potential dye, cAMP; measured here: parental cells max response. In outline:
(§1)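 cAMP rise detected as CNG-channel membrane depolarization by fluorescent dye (emission 590 nm), 30 min after compound, following 60 min dye loading containing 100 uM RO 20-1724 at room temperature. Cells: TSHR/CNG HEK 293, with parental CNG HEK 293 as control.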

The target in experiment [2] is Thyrotropin receptor (Homo sapiens) (UniProt P16473). The description is as above. The conditions noted are these: HEK293-CNG-TSHR cells (CNG channel as cAMP sensor), membrane potential dye, cAMP; series mostly up to 57.1 µM. The essentials:
as §1

Values joined by “and” are separate entries in the source; they are usually repeats but may differ in a detail not shown here. Equal values may be shown once. Screen size: about 73,000 compounds; about 350 (0.48%) were called active. Roughly 17% stayed inconclusive and do not appear here. The call rests on the fitted dose curve; in most records, active means well fitted activation curve with a large enough effect in the main read-out, with a control signal flat (not every such curve was filed as active); inconclusive means small, poorly fitted or top-dose-only effect, or a change in a side signal; inactive means no such curve, though single readings can be large or run the other way; reference of the percent scale not stated here. Many of the other results were omitted from the sample, so actives are more common in it than they were.
Potency means the concentration at half of the fitted maximal effect.

Chain of Thyrotropin receptor (Homo sapiens) (P16473 whole entry, looked up): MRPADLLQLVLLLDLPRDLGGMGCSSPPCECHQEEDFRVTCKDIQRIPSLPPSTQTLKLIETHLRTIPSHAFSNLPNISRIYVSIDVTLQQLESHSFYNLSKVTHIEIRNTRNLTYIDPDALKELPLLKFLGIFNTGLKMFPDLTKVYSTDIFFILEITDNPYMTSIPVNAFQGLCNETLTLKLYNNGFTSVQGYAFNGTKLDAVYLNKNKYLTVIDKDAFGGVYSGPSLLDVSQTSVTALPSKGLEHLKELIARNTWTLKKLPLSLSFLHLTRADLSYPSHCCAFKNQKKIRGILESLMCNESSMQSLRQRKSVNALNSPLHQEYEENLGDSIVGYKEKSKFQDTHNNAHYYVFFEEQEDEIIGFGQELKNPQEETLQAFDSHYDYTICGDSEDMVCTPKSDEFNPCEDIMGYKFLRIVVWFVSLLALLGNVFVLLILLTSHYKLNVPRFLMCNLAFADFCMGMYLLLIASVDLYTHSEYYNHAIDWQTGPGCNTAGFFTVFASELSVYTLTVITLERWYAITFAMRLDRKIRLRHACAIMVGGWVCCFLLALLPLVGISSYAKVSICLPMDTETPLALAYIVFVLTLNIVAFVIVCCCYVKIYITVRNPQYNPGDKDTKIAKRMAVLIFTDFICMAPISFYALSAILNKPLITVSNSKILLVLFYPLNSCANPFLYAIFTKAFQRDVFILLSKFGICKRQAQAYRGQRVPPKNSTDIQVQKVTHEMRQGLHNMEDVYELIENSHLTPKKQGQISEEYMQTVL

On to `COC(=O)[C@@]1(Cc2ccc(F)cc2)[C@H]2c3cc(C(=O)N(C)C)n(CCc4c[nH]c5ccc(OC)cc45)c3C[C@H]2CN1C(=O)c1ccccc1`, for which the activation in experiment [1] was 3.36%. For the same compound, in experiment [2], the Potency entry was “inactive”.

For `C[C@@H]1O[C@@H](O[C@@H]2[C@@H](O)[C@H](OCCc3ccc(O)c(O)c3)O[C@H](CO[C@@H]3O[C@H](CO)[C@@H](O)[C@H](O)[C@H]3O)[C@H]2OC(=O)/C=C/c2ccc(O)c(O)c2)[C@H](O)[C@H](O)[C@H]1O`, in experiment [1], the activation worked out at 23.7%. Also, the Potency result in experiment [2] is “inactive”.

Regarding `Cn1c(=O)[nH]c(=O)c2c1nc(NCCCn1ccnc1)n2Cc1cccc(Br)c1`, the activation in experiment [1] came out at 20.4%. Moreover, the Potency in experiment [2] was 20 µM (active).

With `CC(C)N(C(=O)Cn1c(SCC(=O)N2CCN(c3ccccc3)CC2)nc2ccccc21)C(C)C`, in experiment [1], the activation is 11.2%. Also, the Potency result in experiment [2] is “inactive”.

On to `COc1ccc(-c2cc(C(=O)NC(C(=O)O)C(C)C)c(C)o2)cc1OC` (stereo not drawn), for which the activation in experiment [1] was determined as 6.63%. The Potency entry in experiment [2] was “inactive”.

On to `CN1CCC(CNC(=O)c2ccc(-n3c(=O)c(=O)[nH]c4ccccc43)cc2)CC1`, for which the activation in experiment [1] stood at -0.798%. Further, the Potency result in experiment [2] is “inactive”.

As for `Cc1ccc(S(=O)(=O)N2CCCC2C(=O)NCc2ccco2)cc1` (stereo not drawn), in experiment [1], the activation is -0.0422%. In addition, in experiment [2], the Potency is 12.6 µM (active).

For the compound `Cc1ccc(C(=O)N2CCN(C3CCCCC3)CC2)s1`, the activation in experiment [1] turned out to be -11.9%. Also, the Potency entry in experiment [2] was “inactive”.

For the compound `CC(Cc1ccccc1)C(=O)N(C)Cc1ccccc1` (stereo not drawn), in experiment [1], the activation came to 16.5%. For the same compound, the Potency result in experiment [2] is “inactive”.

For `COC(=O)[C@@H]1CC[C@H](C)[C@@H](c2ccc(C)cc2)N1C(=O)c1ccc(/C=N\O[C@@H](C)c2cn([C@H](CO)Cc3ccccc3)nn2)cc1`, the activation in experiment [1] was 9.66% and 5.24%; in experiment [2], 0.181% [at 11.4 µM] (inactive) and 4.03% [at 11.4 µM] (inactive).

In the case of `OC(COc1cccc(OCC(O)CN2CCCC2)c1)CN1CCCC1` (stereo not drawn), the results for the activation in experiment [1] and in experiment [2] were -1.83% and -1.13% [at 11.4 µM] (inactive), respectively.

For the compound `O=C(O)c1ccc(Cl)c(S(=O)(=O)Nc2ccccc2Cl)c1`, the activation in experiment [1] worked out at 5.29%. Moreover, the Potency entry in experiment [2] was “inactive”.

`CO[C@H]1COC(=O)[C@@H](OCc2ccccc2)/C=C\[C@H](C)[C@@H](OC)COC(=O)[C@H](OCc2ccccc2)/C=C\[C@@H]1C`: the activation in experiment [1] was -2.98%; in experiment [2] it was -1.59% [at 11.4 µM] (inactive).

Take `COc1cccc(N2CCN(C3CC(=O)N(c4ccc(Cl)cc4)C3=O)CC2)c1` (stereo not drawn): the activation was -14.4% in experiment [1] and -19.1% [at 11.4 µM] (inactive) in experiment [2].

Turning to `CC(C)(C)c1ccc(NC(=O)NCc2ccco2)cc1`, the activation in experiment [1] is 3.69%. Also, the Potency in experiment [2] was 3.98 µM (active).

In the case of `COC(=O)C1(C)C=CC2(CCCCC2)N1C(C)=O` (stereo not drawn), in experiment [1], the activation came to 19.4%. Besides, the Potency result in experiment [2] was “inactive”.

As for `CC(=O)OCC(=O)[C@@]1(O)CC[C@@H]2[C@H]3CCC4=CC(=O)C=C[C@]4(C)[C@]3(F)[C@@H](O)C[C@@]21C`, the activation in experiment [1] is -1.34%. In addition, the Potency result in experiment [2] is “inactive”.

Turning to `Cc1nnc(NC(=O)CCC(=O)N2CCC(C)CC2)s1`, the activation in experiment [1] amounted to 5.36%. Besides, the Potency entry in experiment [2] was “inactive”.

Turning to `CCC(C)(C)N=C(NC#N)Nc1cccnc1`, the activation in experiment [1] was 0.273%. For the same compound, in experiment [2], the Potency result is “inactive”.

Regarding `COC(=O)C(C(=O)OC)[C@@H]1CCCC(=O)C1`, the activation was 4.23% in experiment [1] and -9.31% [at 11.4 µM] (inactive) in experiment [2].

On to `C=CCn1cnc2scc(-c3ccccc3)c2c1=O`, for which the activation in experiment [1] was determined as -2.42%. Besides, the Potency entry in experiment [2] was “inactive”.

Take `CCC(Sc1nncn1C)C(=O)Nc1nnc(-c2ccc(Cl)cc2)s1` (stereo not drawn): the activation in experiment [1] came to -6.53%. Moreover, in experiment [2], the Potency entry is “inactive”.

Regarding `Cc1ccc2nc(CC(=O)c3ccc4ccccc4c3)c(=O)[nH]c2c1`, the activation is 22.3% in experiment [1] and 4.8% [at 11.4 µM] (inactive) in experiment [2].

Regarding `C=CCOC(=O)COCCC(C)C`, in experiment [1], the activation stood at 1.07%. Further, in experiment [2], the Potency result is “inactive”.

Regarding `CCn1c(COc2ccc(OC)cc2)nnc1SCC(=O)Nc1cc(OC)ccc1OC`, in experiment [1], the activation was 24.1%. Also, the Potency entry in experiment [2] is “inactive”.

In the case of `CC(C)CCn1c(CN(C)Cc2ccccc2)nc2c1c(=O)n(C)c(=O)n2C`, the activation in experiment [1] was 3.87%. The Potency entry in experiment [2] is “inactive”.

Turning to `CC1(C)S[C@@H]2[C@@H](NC(=O)[C@@H](N)c3ccccc3)C(=O)N2[C@H]1C(=O)O`, the activation in experiment [1] came to -1.13%. In addition, in experiment [2], the Potency result is “inactive”.

For `C#CCCCCCCCCCCCCCCCC(=O)O`, the activation in experiment [1] was 7.8%. The Potency result in experiment [2] is “inactive”.

`COc1cc(Cl)c(S(=O)(=O)n2cnc(C)c2)cc1Cl`: the activation in experiment [1] is 12.1%; in experiment [2], 13.5% [at 11.4 µM] (inactive).

In the case of `Cc1ccc(S(=O)(=O)N2CCCC2CO)cc1` (stereo not drawn), the activation is -3.4% in experiment [1] and -5.75% [at 11.4 µM] (inactive) in experiment [2].

As to `C1CCC2OC2C1` (stereo not drawn), in experiment [1], the activation was 21.9%. Besides, the Potency result in experiment [2] was “inactive”.

Consider `CC(=O)Nc1cc2ccc(OC(C)=O)cc2oc1=O`, for which the activation in experiment [1] was -10.5%. In experiment [2], the Potency entry was “inactive”.

Consider `COC(=O)c1ccc(/C=N\n2c(C)nnc2C)cc1`, for which the activation in experiment [1] is 10.1%. Besides, in experiment [2], the Potency result was “inactive”.

Regarding `Cc1ccc(NC(=O)N2CCC(C(=O)NCc3ccc(F)cc3)CC2)cc1`, the activation in experiment [1] was -2.62%. Moreover, the Potency result in experiment [2] is “inactive”.

In the case of `CCNC(=S)NCC`, in experiment [1], the activation amounted to -3.45%. The Potency result in experiment [2] was “inactive”.

Regarding `Nc1ccccc1N`, the activation in experiment [1] was -14.7%. Moreover, the Potency entry in experiment [2] was “inactive”.

Consider `O=C(Cn1nnc2ccccc2c1=O)Nc1cc(C(F)(F)F)ccc1N1CCOCC1`, for which the activation in experiment [1] is 17.2%. Besides, the Potency entry in experiment [2] was “inactive”.

Regarding `Cn1c(=O)c(-c2ccccc2)nc2cnc(N3CCNCC3)nc21`, the activation in experiment [1] turned out to be 4.18%. In experiment [2], the Potency entry is “inactive”.

Turning to `O=C(C1CCN(CC2CCCCC2)CC1)N1CCCC1`, the activation in experiment [1] is 16.6%. Also, in experiment [2], the Potency result was “inactive”.

On to `COC(=O)[C@@]1(Cc2ccc(F)cc2)[C@H]2c3cc(C(=O)N4CCCC4)n(C[C@H](O)CO)c3C[C@H]2CN1C(=O)c1ccccc1`, for which the activation in experiment [1] is 12.9%. The Potency entry in experiment [2] is “inactive”.

Take `O=P(c1cccs1)(c1cccs1)c1cccs1`: the activation in experiment [1] turned out to be 29%. Also, the Potency in experiment [2] is 0.631 µM (active).

Take `CN1CCN(Cc2c(O)ccc3c2oc(=O)c2ccccc23)CC1`: in experiment [1], the activation is 13.2%. Further, the Potency result in experiment [2] was “inactive”.

With `CCC1C(C#N)=C(SC)NC2=C1C(=O)CC(C)(C)C2` (stereo not drawn), the activation in experiment [1] is 9.37%; in experiment [2] it was 4.61% [at 11.4 µM] (inactive).

For `c1ccc(Nc2n[nH]nc2-c2ccccc2)cc1`, the activation in experiment [1] was -0.853%. Besides, the Potency result in experiment [2] is “inactive”.
